Laboratory results taken from the supplement of paper PMC4466236.
Whole data set: some 33,000 sequences, median “E-score (dimensionless, -0.5 to 0.5)” near -0.058, cut for the highest 2% near 0.35. The list comes from a sample in which the highest values are over-represented; it also holds similar and randomly drawn sequences.

tested on: MvaT; experiment: PBM 8-mer E-score (mean of HK and ME arrays) (E-score (dimensionless, -0.5 to 0.5)); higher = stronger relative binding preference
Protocol: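 Protein binding microarray: GST-tagged full-length MvaT (P. aeruginosa PAO1) bound to two universal double-stranded 60-mer arrays (ME and HK), each with a constant 25-mer primer and a variable 35-mer region covering all 8-mers. The 8-mer E-score (rank-based, range -0.5 to 0.5, >0.45 = specific binding) is the mean of the two arrays.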

Sequence | PBM 8-mer E-score
AAATTTCT | 0.148
GAATATAA | 0.38
GATAATCC | 0.175
GCATATGA | 0.176
CATTTTCG | 0.126
CAACACCA | 0.0286
AAATAAGT | 0.38
TCGTGACA | -0.206
TGTTATAA | 0.437
TGATAAAA | 0.258
ATTACTTA | 0.334
AGTTATAT | 0.437
ATAGAACG | 0.0944
AAAATTTT | 0.354
AAAATACT | 0.272
ATTATTAG | 0.411
AAACAAGA | 0.166
AAGTTTAC | 0.157
AGGCCTAT | -0.235
CATTAATG | 0.34
CCTACCTC | -0.226
AAGAAGAC | -0.0906
AGATCGAG | -0.129
ATAAGTCA | 0.17
ACATGTAA | 0.361

Sequence | PBM 8-mer E-score
TAAGCCTA | -0.0915
CAACCCGA | -0.0421
GACATAGA | 0.0048
AATTAAAT | 0.452
TATTAGGA | 0.247
CATACGTA | -0.0616
ACTATTAA | 0.411
AAAATAGA | 0.173
GACTTATA | 0.312
AGTCCAGA | -0.101
ATAACAAG | 0.283
GGTATAAC | 0.226
GTGAACCA | -0.139
CCAATCGG | -0.128
ACTACGAG | 0.0492
ATTTTATA | 0.366
GCATATAC | 0.311
ATAAGTTC | 0.368
ACCAATAT | 0.282
ATATTTGC | 0.351
GCTCTTGA | -0.154
AGTTTAAT | 0.379
CAATATAA | 0.404
AGCCGCCT | -0.243
AAACTTTC | 0.312

Sequence | PBM 8-mer E-score
CCGCAAAG | -0.132
AAAACTTT | 0.354
ACTTTATC | 0.105
ACATAATC | 0.222
AGAACTTG | 0.214
AAATATCC | 0.253
CAGCGAGC | -0.199
CCCTACAC | -0.212
ATGTTATA | 0.442
TATTCGGA | -0.000615
CTATACAA | 0.202
ATATATGG | 0.42
TAGCTATA | 0.241
ACTATAAG | 0.273
AAATAAGG | 0.322
AATATAGT | 0.398
TATACATA | 0.389
CAGGCCGG | -0.188
ACATAATA | 0.401
CTAATAGC | 0.0517
CTTAATAC | 0.286
AATATCAT | 0.294
AAACTATC | 0.301
TCGCCAAA | -0.0154
CAATAACC | 0.223

Sequence | PBM 8-mer E-score
ATATTAGG | 0.309
AGTTATAG | 0.316
GTATCTTA | 0.194
ACATATTG | 0.281
AGGGCATG | -0.207
AAGTTAAG | 0.243
CATTCCCC | -0.183
AGGTCCTG | -0.144
ACCTGTCG | -0.277
CGCACGTA | -0.1
CTTCATTA | 0.338
CCGAGACA | -0.0391
GTAGTTTA | 0.297
AAATATTG | 0.306
CACTATTC | 0.0563
CATATTTC | 0.26
ATGTTTAG | 0.212
CGCCTACG | -0.307
CGAGGTAC | -0.301
GTGTATTA | 0.276
AATTAATC | 0.366
ATATAACA | 0.423
GTATAATA | 0.416
AAATTCCG | 0.108
CCATTAAA | 0.329

Sequence | PBM 8-mer E-score
AATTCTGA | 0.0908
ACACGACG | -0.192
ACATAAAA | 0.23
AAGTTACA | 0.264
ACTTGCAG | 0.0173
GAATGGCA | -0.00364
TCAGCCCA | -0.133
TACATAAA | 0.307
AAGTTAAC | 0.379
CGTTCCAA | 0.0493
ATTTGTTG | 0.172
CTGCGCAA | -0.0818
GGGCGCTA | -0.265
CTATTAAC | 0.315
ATAACTTG | 0.38
CTCATAAG | -0.122
GACCATAA | -0.0261
CGGTGGCA | -0.169
AAGTAATA | 0.379
ACGTGGCC | -0.18
AAGTACTT | 0.41
AAATTACA | 0.274
AGTCAGAG | -0.21
TAGGGTAA | 0.133
AGTATTTG | 0.308

Sequence | PBM 8-mer E-score
AAACATAG | 0.216
AGGGGGAG | -0.246
GAAACTTA | 0.235
TAGTTAGA | 0.178
GCTAGGCA | -0.187
CACGGGGA | -0.0937
CATTAATC | 0.341
ATTAAGAA | 0.282
AATATGTG | 0.368
CTATGTTA | 0.278
ATAATCTA | 0.344
AGTCCAAT | 0.0865
GTTTTTTA | 0.248
AAGAATAA | 0.368
AGTTTTAC | 0.221
ACATAAAG | 0.101
ATAGTTTA | 0.35
GCTAGGAA | -0.167
AGATACTA | 0.143
GTATGAAA | 0.222
ATAATTGG | 0.308
AGAGATAA | 0.144
AGTAGAGA | 0.0385
CATATAAG | 0.35
CTAGTTTA | 0.306

Sequence | PBM 8-mer E-score
ACTAATAC | 0.247
ACTATATA | 0.452
CTATAAAA | 0.171
CTAATATA | 0.434
AAGATATC | 0.26
ATGTAATA | 0.317
AGATTAAC | 0.173
CATTAAAG | 0.272
TAGGGCAA | -0.0392
AGCACGGA | -0.111
CCCGGCGA | -0.269
CAAGCAGG | -0.0598
GGCAATAA | 0.228
CTCATTTA | 0.172
AGGTGGGC | -0.177
AAAAGTTA | 0.371
ATATGCCA | 0.181
CGATATTA | 0.331
ATATATAC | 0.464
CCGGTGAA | -0.0479
ACACAAAT | 0.237
AAATTATC | 0.318
AAGTTTAT | 0.358
ACAGGACT | -0.164
TGATTTAA | 0.347

Sequence | PBM 8-mer E-score
GTATGTTA | 0.288
AGATTATA | 0.39
CTCCACTC | -0.232
ACTACTGG | 0.0326
GATTGTTA | 0.204
TCTTTTAA | 0.296
ATACAATA | 0.372
CACTATAG | 0.196
ACCTTGCG | -0.0997
CAGAGCCC | -0.374
GCTTAACA | 0.0832
ACAAACCA | 0.185
GTAATAGA | 0.164
CTATACTA | 0.156
CTGTTACA | 0.111
GTGTAACA | 0.206
ATGTTATG | 0.152
ACCAGACG | -0.141
AAAAATGT | 0.0973
ATTTATGG | 0.204
ATTATATA | 0.47
AAATACTT | 0.246
AAGTTATT | 0.415
CTATTTAC | 0.318
ACATTATG | 0.249

Sequence | PBM 8-mer E-score
CACCAGCC | -0.0802
GAATTCAA | 0.0832
AGTGTGAA | 0.204
AATTATAA | 0.468
ATATAGAC | 0.224
GTTATTGA | 0.311
GGGCCACC | -0.382
ACAATCAA | 0.21
ACACCCCC | -0.251
GAACGGGA | -0.0641
ATATAGAA | 0.366
AGCTATAT | 0.328
AAATGCCT | -0.0883
AGAGGCTG | -0.304
AGAATAAG | 0.252
CACTATAA | 0.312
GAGTTAGC | -0.00613
ATTAATGC | 0.341
CCAAACAC | 0.111
GAGTAATA | 0.287
AAGGGTAA | 0.109
TATAACGA | 0.374
GACGCTGC | -0.183
ATATAGCG | 0.333
ATGATATA | 0.262

Sequence | PBM 8-mer E-score
ACAACAAT | 0.372
ATATAAAT | 0.45
TGATGGAA | 0.0193
CAATGTCC | -0.106
AGAAAGGG | -0.151
AATACAAC | 0.316
AAAAAATG | 0.0805
GAAATAAC | 0.3
CCAATACA | 0.142
GAATAGAA | 0.105
GGTCGCGA | -0.238
AAACATAC | 0.284
TGCCGGCA | -0.0619
AAATATGA | 0.241
AGCTCGAG | -0.0655
ATGACCAC | -0.00499
AACTTAAC | 0.323
TAAAGTTA | 0.315
TAAGTTAA | 0.426
CAAACTTA | 0.272
AATTTAAA | 0.443
ATTATCTC | 0.157
GGGGCCAA | -0.225
TAAATATA | 0.442
GCATCCCC | -0.212

Sequence | PBM 8-mer E-score
CGAGCTTC | -0.313
GTTATAAC | 0.434
GCCCCACC | -0.292
TAGTAACA | 0.274
GTTTCGCA | -0.0431
CACTCGTC | -0.185
TCGATCCA | -0.213
ACTGGACG | -0.0771
ATCCTGGA | 0.0568
ACGATATA | 0.328
CGAATTAA | 0.308
ACAGACTA | 0.136
AATATTCT | 0.36
AAATAAAG | 0.405
CCTGGGCC | -0.238
AATTACGT | 0.263
TAATACCA | 0.336
GCTGCTAA | -0.101
CAACCCGC | -0.00327
AATTTTAA | 0.321
ACAGGCCG | -0.147
TATTTAAA | 0.433
CTGGCATC | -0.181
GCAAATAA | 0.325
AGTTAAAT | 0.383

Sequence | PBM 8-mer E-score
TAAATTAA | 0.437
GATATACA | 0.205
AATAATGA | 0.361
ACTCCTGA | -0.0172
ATCCCAGA | -0.203
GTATTTTA | 0.37
ACTAACTG | 0.191
GTTATTTA | 0.395
CAATCGGA | -0.0769
AACTGGTC | -0.0685
CTCGGAAG | -0.0476
GACTAATA | 0.297
CTATATCC | 0.123
CCGCCGGC | -0.321
CTTATTAA | 0.362
GCTCGAGA | -0.152
ATAAAGGA | 0.0948
CAAACTAC | 0.248
ATATACAG | 0.379
ACTTATAC | 0.326
AATAATCA | 0.259
AAACAATT | 0.346
ATATTAGA | 0.407
GATATTAC | 0.293
AACTAATT | 0.401

Sequence | PBM 8-mer E-score
CAATTAAG | 0.24
ATATTAAC | 0.434
CTCTACTC | -0.0821
CATAATGG | 0.178
CAATATTG | 0.377
ATATATTC | 0.454
TATGGACA | 0.0866
TCATATAA | 0.379
ACTAGTTA | 0.345
GCATACCA | -0.104
CCCCGTGA | -0.306
AAATTAAG | 0.361
CACATACA | 0.242
AATAAGAT | 0.356
CACGTGCA | -0.0519
AGATAAAG | 0.0927
CTAATACA | 0.325
TAAATTTA | 0.414
ATGCGTCC | -0.205
AGCATATC | -0.0071
AAGTTTAG | 0.288
AATAAAAT | 0.388
CGATTAAA | 0.218
ACGCACTC | -0.0389
ACATTTAA | 0.388

Sequence | PBM 8-mer E-score
CTGCAGTA | 0.129
ATTTCTGC | 0.125
GTTTCACA | -0.00657
GCAATACA | 0.0621
CAGTGTCC | -0.176
ATTATAGG | 0.304
ATCTATTG | 0.082
AAAATATG | 0.251
CGTTAATA | 0.31
CTATTTGC | 0.148
ACAGCAAG | -0.0242
AATAAAGG | 0.228
GAATGCGA | 0.0642
CTCCCTAC | -0.109
ATTAAACG | 0.284
AATTTTTA | 0.34
CTATATGA | 0.124
GAACTTGA | 0.266
AATTGAGC | 0.0577
ATGACTCA | -0.062
AAAAATTG | 0.117
CCGAAACA | 0.00391
TCCTTCCA | -0.27
